Experimental data reported in the supplement of paper PMC10338343.
± gives the standard deviation.

What follows are sequences tested on MILI (PIWIL2) piRISC loaded with piRNA #1 (26 nt) (assay: pre-steady-state target cleavage rate (min^-1); guide: piRNA #1 5'p-UGAGGUAGUAGGUUGUAUAGUAUCCA; MIWI and MILI are mouse PIWI proteins and EfPiwi is from a freshwater sponge; tags in brackets are library labels; higher = faster piRNA-guided slicing of the target). Details: auxiliary factor: 500 nM mouse GTSF1.
How it was run: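 Cleave-'n-Seq: 1 nM active affinity-purified piRISC with one synthetic guide and 0.1 nM transcribed, DNA-blocked target RNA library were mixed, with or without 500 nM GTSF1 partner protein, in HEPES–potassium acetate buffer at 33 °C for 0–8 or 0–960 min. Uncleaved targets were sequenced and normalised to depth and to weakly complementary targets, three trials were pooled, and k3 was capped at 0.0001 min^-1. The pre-steady-state cleavage rate was fitted […].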
In the case of GGAGACCUAUGAUAUGUUCCUAUCUACCUCA, the “pre-steady-state target cleavage rate” value is reported as under 0.0001. With GGAGACCUAUGAUAUGUACCUACUACCCUCA the “pre-steady-state target cleavage rate” value was under 0.0001. For GGAGACCAUACUAUAAACCUACUACCUCA, the “pre-steady-state target cleavage rate” value was 0.0199 ± 0.0046. GGAGUGGAUACUAUACUACCAACUACCUCA was tested, and the “pre-steady-state target cleavage rate” value was 0.00975 ± 0.0022. With GGAGUGGAUAGUAUUCAACCUACUACCUCA the “pre-steady-state target cleavage rate” value was 0.106 ± 0.011. With GGAGACCUAUGAAUACAACAUACUACCUCA the “pre-steady-state target cleavage rate” value was 0.00332 ± 0.0021. For GGAGACCAUAGUAUAGAACCUACUACCUCA, the “pre-steady-state target cleavage rate” value was 0.105 ± 0.011. GGAGACCUAUGAUUUACAACCUACUACCUCA was tested, and the “pre-steady-state target cleavage rate” value was 0.00564 ± 0.003. GGAGACCUAUGAUAUCCAACCUACUACCUCA was tested, and the “pre-steady-state target cleavage rate” value was 0.0112 ± 0.0022. For GGAGACCUAUCUAUUCAUCCUACUACCUCA, the “pre-steady-state target cleavage rate” value was 0.172 ± 0.021. GGAGACCUAUGAUAUGUGCCUACUACCUCA was tested, and the “pre-steady-state target cleavage rate” value was under 0.0001. In the case of GGAGACCUUACUAUACAUCCAACUACCUCA, the “pre-steady-state target cleavage rate” value is reported as 0.0082 ± 0.003. With GGAGACGAUACUAUUGUACCUACUACCUCA the “pre-steady-state target cleavage rate” value was 0.119 ± 0.0095. With GGAGACCUAUCUAUACAACCUUCUUCCUCA the “pre-steady-state target cleavage rate” value was 0.00365 ± 0.0029. For GGAGACCUAUGAUUACAUCCUACUAGCUCA, the “pre-steady-state target cleavage rate” value was 0.00651 ± 0.0025. For GGAGACCUAUCUAUUCAAGCUACUACCUCA, the “pre-steady-state target cleavage rate” value was 0.196 ± 0.015. With GGAGACCUAUCUAUAGAAGCUACUACCUCA the “pre-steady-state target cleavage rate” value was 0.143 ± 0.019. GGAGACCUUACUAUACAACCAACUUCCUCA was tested, and the “pre-steady-state target cleavage rate” value was 0.00396 ± 0.0024. With GGAGACCUAUCUAUACAACCUACUAACCUCA the “pre-steady-state target cleavage rate” value was 0.143 ± 0.014. In the case of GGAGACCUAUGAAUACAACCUACUACCUUCA, the “pre-steady-state target cleavage rate” value is reported as 0.00676 ± 0.0021. With GGAGACCUUACUAUACAUCCUUCUACCUCA the “pre-steady-state target cleavage rate” value was 0.0405 ± 0.0086. GGAGACCUAUGAUAUGAACUACUACCUCA was tested, and the “pre-steady-state target cleavage rate” value was 0.00657 ± 0.0021. For GGAGACCUAUGAUAUGUAUCCUACUACCUCA, the “pre-steady-state target cleavage rate” value was 0.0082 ± 0.0021. In the case of GGAGAGGAUUCUAUACAACCUAGUACCUCA, the “pre-steady-state target cleavage rate” value is reported as 0.0548 ± 0.0098. With GGAGACCUAUGUAUACAACCUACUACCCCA the “pre-steady-state target cleavage rate” value was 0.045 ± 0.011. In the case of GGAGACCAUACUAUACAUGGUACUACCUCA, the “pre-steady-state target cleavage rate” value is reported as 0.00626 ± 0.0026. In the case of GGAGACCUAUGUAUAGUUCCUACUACCUCA, the “pre-steady-state target cleavage rate” value is reported as 0.00602 ± 0.0021. With GGAGUGGAUACUUUACAACCAACUACCUCA the “pre-steady-state target cleavage rate” value was 0.00276 ± 0.0018. With GGAGAGGAUACUAUACUACCUUCUACCUCA the “pre-steady-state target cleavage rate” value was 0.0158 ± 0.0024. In the case of GGAGACCAUACAAUACAACCUAGUACCUCA, the “pre-steady-state target cleavage rate” value is reported as 0.0587 ± 0.011. In the case of GGAGACCUUACAAUUCAACCUACUACCUCA, the “pre-steady-state target cleavage rate” value is reported as 0.102 ± 0.013. For “GGAGACCUAUCUAUACAACCUACUACCUCC [g2:g20:cont:t1C]”, the “pre-steady-state target cleavage rate” value was 0.106 ± 0.011. In the case of GGAGACCUAUGAUAUGUACCUACACCUCA, the “pre-steady-state target cleavage rate” value is reported as under 0.0001. In the case of GGAGACCUAUGAUAUCAAGCUACUACCUGA, the “pre-steady-state target cleavage rate” value is reported as 0.00472 ± 0.003. GGAGACCUAUGUAUACUACCUACUACCACA was tested, and the “pre-steady-state target cleavage rate” value was 0.0548 ± 0.008. GGAGACCUAUGUAUACAACCUAAUACCUCA was tested, and the “pre-steady-state target cleavage rate” value was 0.0196 ± 0.0049. GGAGACCUUACUAUAGAACCUACUUCCUCA was tested, and the “pre-steady-state target cleavage rate” value was 0.00446 ± 0.0033. GGAGACCUAACUAUUCAACCUACUACCUCA was tested, and the “pre-steady-state target cleavage rate” value was 0.138 ± 0.022. With GGAGACCUUACAAUAGAACCUACUACCUCA the “pre-steady-state target cleavage rate” value was 0.0823 ± 0.01.
